# Experimental data as given in publication PMC7819943, “Rice protein-binding microarrays: a tool to detect cis-acting elements near promoter regions in rice”.
# In all, about 35,000 sequences were measured (“fluorescence intensity (a.u.)”: median about 10,000, highest 2% from about 52,000 on). The sample holds the highest values, similar sequences and a random draw of the others, so the mix is not that of the screen.
# Biological target: T1, OsWOX13 (Oryza sativa, UniProt Q5QMM3 1-267)
# T1 sequence: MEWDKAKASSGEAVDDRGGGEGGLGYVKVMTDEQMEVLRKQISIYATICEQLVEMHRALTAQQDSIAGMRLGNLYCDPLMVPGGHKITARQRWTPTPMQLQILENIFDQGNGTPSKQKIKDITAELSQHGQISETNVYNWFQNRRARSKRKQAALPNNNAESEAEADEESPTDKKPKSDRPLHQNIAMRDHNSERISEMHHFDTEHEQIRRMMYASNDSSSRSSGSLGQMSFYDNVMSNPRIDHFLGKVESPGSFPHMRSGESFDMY
# Assay: protein-binding microarray (RPBM); PBS, 2% BSA, 51.3 ng/ul salmon testes DNA, 50 uM zinc acetate, 200 nM TF, 25 C, 1 h; high values mean tight binding
# Details: protein: recombinant; tags: N-terminal polyhistidine and DsRed monomer fusion (pET32a); label: CyDye5-dUTP incorporated in the synthesized complementary strand; 3' TTTTT single-stranded linker to array surface; dsDNA, one strand shown
# How it was run: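 A custom Agilent array was converted to double-stranded form by primer extension with Cy5-dUTP and blocked with 2% BSA. Protein at 200 nM in PBS with 2% BSA, salmon testes DNA and 50 µM zinc acetate was applied for 1 h at 25 °C, followed by washing. The proteins were polyhistidine–DsRed N-terminal fusions of transcription factors, expressed in E. coli BL21-CodonPlus and Ni–NTA-purified. The binding signal is per-feature fluorescence intensity (arbitrary units) from an Axon 4000B scanner.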
row,Sequence,binding signal
1,CTCATTAATCTTGCTCATTAATCTTGCAATTAATCCAGAACGGAGTCACCTAGTGCAG,4900 fluorescence intensity (a.u.)
2,AGTTTCCTAATCTATTATATGATAGTACTCGGTCGGAGCTCGGAGTCACCTAGTGCAG,3210 fluorescence intensity (a.u.)
3,CCTAATTGCGTCATGATTTGACAATGTAGTGCTACAGTAACGGAGTCACCTAGTGCAG,50800 fluorescence intensity (a.u.)
4,CATTTAATTCATTGTTATATATATATATATATAGACACACCGGAGTCACCTAGTGCAG,3920 fluorescence intensity (a.u.)
5,ACTGAACAAATTGAGCATGGTGTATATGTCACATTTTCTACGGAGTCACCTAGTGCAG,6220 fluorescence intensity (a.u.)
6,TTAACATGTAATCAATTAAATACTAATTATTATAAACGTGCGGAGTCACCTAGTGCAG,53100 fluorescence intensity (a.u.)
7,CTGATTAAGATCACTAATTGATCTGTCCACATTGCATCCTCGGAGTCACCTAGTGCAG,54800 fluorescence intensity (a.u.)
8,GATAAATTACGATAATACCCCTATACGAATTATTATCTCTCGGAGTCACCTAGTGCAG,12900 fluorescence intensity (a.u.)
9,CCGCGATTACAATTAGCGCCGGATTAACCCTGCAATTAGCCGGAGTCACCTAGTGCAG,20500 fluorescence intensity (a.u.)
10,TTTGTTAAATTTCTCAATTGATTCATAATTCTTTATTAGCCGGAGTCACCTAGTGCAG,10300 fluorescence intensity (a.u.)
11,ATTAATTATTAATTTACTTTTGACAATTACTAATTAGCCACGGAGTCACCTAGTGCAG,56700 fluorescence intensity (a.u.)
12,CCCACAATTAATTGGGCCTAATGGATCGGTGCCCTTGTGGCGGAGTCACCTAGTGCAG,53600 fluorescence intensity (a.u.)
13,GACCTTATTTGCATTGATTGACCTTATTTGCATTGATTTTCGGAGTCACCTAGTGCAG,19600 fluorescence intensity (a.u.)
14,CTAATTAATTTGTTCCCTTAATTGGCACTTTGAATCTAAGCGGAGTCACCTAGTGCAG,58300 fluorescence intensity (a.u.)
15,AGTTTTAGCCTAAATTGGGTAAATTATATTTTAACCGTAACGGAGTCACCTAGTGCAG,11600 fluorescence intensity (a.u.)
16,CATTTACTAATTTGTTTGCTTGATTGTCCTGGCGAAATTGCGGAGTCACCTAGTGCAG,40000 fluorescence intensity (a.u.)
17,ATAATAATTGATAGGTAACCATGATTATCGATAAAACCATCGGAGTCACCTAGTGCAG,59000 fluorescence intensity (a.u.)
18,TTTAATTTTGAATTTTAATTAATTGGAGTTTACACGGACTCGGAGTCACCTAGTGCAG,39800 fluorescence intensity (a.u.)
19,GCCACTAAATTAATCCGGTGATTGATCATGTGTGGAAGCACGGAGTCACCTAGTGCAG,54200 fluorescence intensity (a.u.)
20,TGGATTGAGATATTTATTTATGATGATCACATCTGCACCTCGGAGTCACCTAGTGCAG,9980 fluorescence intensity (a.u.)
21,CGCTTAATGACTTCACTTTGTCCTCGGATGATTTGCGTCCCGGAGTCACCTAGTGCAG,11700 fluorescence intensity (a.u.)
22,CGAATCTAAACAATCAATATTTAATTATACTTCCTCTAGACGGAGTCACCTAGTGCAG,12600 fluorescence intensity (a.u.)
23,AATAATAATTAATTATAGTAATTAATCATTAATTTTGTACCGGAGTCACCTAGTGCAG,64100 fluorescence intensity (a.u.)

row,Sequence,binding signal
1,AGTGGTGATGGGCACAATGGTGATTAGAGTGGCGGAGATCCGGAGTCACCTAGTGCAG,7460 fluorescence intensity (a.u.)
2,ACTATGCCAATTAAAATAAATCAATACAATAGGTATGATTCGGAGTCACCTAGTGCAG,9790 fluorescence intensity (a.u.)
3,ATGATTAGCAGCTGATTACTGTAGCATTACTGTAGCAAATCGGAGTCACCTAGTGCAG,45200 fluorescence intensity (a.u.)
4,CCTGTTAAATTGATCTGCCCTGATTAATTGACCCACCGACCGGAGTCACCTAGTGCAG,38100 fluorescence intensity (a.u.)
5,TTATTGATTGATTGAATCAGACTGAAATTCCAAACCACGACGGAGTCACCTAGTGCAG,63100 fluorescence intensity (a.u.)
6,TGTATTTGATTGAAACTGTTCATACTATAAACATGCTGGGCGGAGTCACCTAGTGCAG,57900 fluorescence intensity (a.u.)
7,CTGATGATTAGATTTATCATGCTTCCGCGCTTCAAAAGGGCGGAGTCACCTAGTGCAG,53400 fluorescence intensity (a.u.)
8,TACTTTGATTTGCACACAATCAAATGTACAGTAGTACATGCGGAGTCACCTAGTGCAG,28500 fluorescence intensity (a.u.)
9,GATAACTGGTGTGGAGGCTGCGGCGTGGGTGGTAAAGCACCGGAGTCACCTAGTGCAG,3220 fluorescence intensity (a.u.)
10,GCCTAATTAGTCCATGATTAGCTATAAGTGCTACAATAACCGGAGTCACCTAGTGCAG,28100 fluorescence intensity (a.u.)
11,ACAAATTGGTCACTGGCTGAATAGTTTCTACATCAGTTAACGGAGTCACCTAGTGCAG,6570 fluorescence intensity (a.u.)
12,GTGATTGGCGCGATCCGTGCGCTTGCCGTCTTGCCGGCGTCGGAGTCACCTAGTGCAG,30100 fluorescence intensity (a.u.)
13,TGCTAGATTAAATTTTAAAACTATATTGTTCCTTTCATATCGGAGTCACCTAGTGCAG,12400 fluorescence intensity (a.u.)
14,TATGATTGATTGGAGGGATCAATTAATTACTCATTCTCCACGGAGTCACCTAGTGCAG,64700 fluorescence intensity (a.u.)
15,GCCTAATTACGCCATGATTTGATAATGTGGTGCTACAGTACGGAGTCACCTAGTGCAG,41800 fluorescence intensity (a.u.)
16,AAAATTACAGTCTTATTTAACTAAAATTACATATGTAAATCGGAGTCACCTAGTGCAG,5170 fluorescence intensity (a.u.)
17,CGCTAAAATTAAAAGTTTGATTGAAATTAGAACGATGTAACGGAGTCACCTAGTGCAG,30300 fluorescence intensity (a.u.)
18,CTAAATTGAATCTATCCACTTTGCCTCCTAAACTCACCCCCGGAGTCACCTAGTGCAG,54600 fluorescence intensity (a.u.)
19,GCCTAATTAATCCATGATTAACCATAAGTGCTGCAGTAACCGGAGTCACCTAGTGCAG,33500 fluorescence intensity (a.u.)
20,TTTAATATTTATAATTAATGTCAAACATCAGATGTGATAGCGGAGTCACCTAGTGCAG,12700 fluorescence intensity (a.u.)
21,CTTTAAATTTTAACTTTTGCATTGGCTTATTAGACCAACTCGGAGTCACCTAGTGCAG,4620 fluorescence intensity (a.u.)
22,CTCGCCATCTTCGCCGTCCTTGCTTTCTTATATAAATTTTCGGAGTCACCTAGTGCAG,4080 fluorescence intensity (a.u.)
23,AGTGATTAGATTAGTGAACTGATTAACATTTCTTGTGTTCCGGAGTCACCTAGTGCAG,64700 fluorescence intensity (a.u.)
